Source: PubChem
A selection: hits, their analogues and other compounds. The true share with any hit is near 3.5%.
Pf apPOL inh: Pf-apPOL DNA polymerase inhibition. Recombinant Pf-apPOL, molecular beacon fluorescence, 1.5 h. inhibition, % at 10 µM. 210,000 compounds, 0.25% hits
mHTT CaM bind: mHTT-calmodulin interaction abrogation; P42858; AlphaScreen His-mHTT/GST-CaM binding, luminescence; inhibition, % at 15 µM; 190,000 compounds, 3.6% hits
Each line names hits and unclear results; the compound was inactive in the other large screens; ! = not confirmed by another sample. Rule as the data show it: active = inhibition above about 50%; inactive = the rest.

Cc1ccc(C=CC(=O)N2CCC3(O)CCCCC3C2)cc1 (stereo unspecified)	none
COc1cccc(C(=O)NCc2[nH]nc3ccccc23)c1	mHTT CaM bind 52
CCc1cccc2c3c([nH]c12)CCC(NC(=O)C1CC=CCC1)C3 (stereo unspecified)	none
Fc1ccc(N2CCN(c3ncc4c(n3)CCN(Cc3ccccc3)C4)CC2)cc1	none
O=C1CC(=Nc2ccc(Br)cc2)NN1c1ccccc1	mHTT CaM bind 77.0
CS(=O)(=O)N1CCc2cc(NC(=O)Nc3ccccc3Cl)ccc21	none
O=C(Nc1ccccc1-c1nc2ccccc2s1)c1cc(=O)c2ccccc2o1	none
Cc1ccc(S(=O)(=O)NCCC2CCN(C(=O)c3ccccc3)CC2)cc1C	none
CN1CCN(CC(=O)Nc2c3c(nc4ccccc24)N(c2cccc(Cl)c2)CC3)CC1	none
O=[N+]([O-])c1ccc(O)c(C2=NNC(c3ccc(Cl)cc3)C2)c1 (stereo unspecified)	mHTT CaM bind 55
c1ccc(-c2n[nH]c(C3CCCN3Cc3ccccn3)n2)cc1 (stereo unspecified)	mHTT CaM bind 100
COc1ccc(C(=O)Nc2ccccc2C(=O)NCc2ccccc2)cc1OC	none
COc1ccc([C@@H]2C[C@@H](c3ccccc3)Oc3cc(C)cc(C)c32)cc1	none
Cc1scc2nc(C(=O)NCc3ccc(F)cc3)nc(N3CCCC3)c12	mHTT CaM bind 81.3
Cc1ccc(-n2c(SCC(=O)NCc3ccco3)nc3n[nH]c(C)c3c2=N)cc1C	none
COc1ccc(NC(=O)N2CCN(c3ccc(-n4nc(C)cc4C)nn3)CC2)cc1	none
Brc1ccc(-c2cc3n(c2)CCn2cccc2-3)cc1	mHTT CaM bind 84
CCOc1ccc(S(=O)(=O)Nc2ccc(I)cc2)cc1	none
CC1CCC2(CC1)N=C(c1ccccc1)C(=O)N2CC(=O)Nc1ccc(F)c(F)c1 (stereo unspecified)	mHTT CaM bind 76.4
COc1cccc(NC2=C(N3CCCC3)C(=O)c3ccccc3C2=O)c1	mHTT CaM bind 100
C=CCN1C(=O)C(O)(CC(=O)c2ccc(OC)c([N+](=O)[O-])c2)c2ccccc21 (stereo unspecified)	none
Cc1c(Cl)cccc1NS(=O)(=O)c1ccc(Br)cc1	none
N#CC1=C(N)SC(N)=C(C#N)C1c1cccs1	mHTT CaM bind 63!
C=CCOc1ccc(/C=C2/SC(=Nc3cccc(C(=O)O)c3)NC2=O)cc1OC	mHTT CaM bind 58
c1ccc(CCNc2ncnc3ccccc23)cc1	none
Cc1cccc(-c2cc3n(n2)CCCN(C(=O)c2cccc(C#N)c2)C3)c1	none
CCCS(=O)(=O)c1c(S(=O)(=O)CCC)c2ccccn2c1C(N)=O	none
CC1=NN(c2ccc(Cl)c(Cl)c2)C(=O)/C1=C/c1ccc(-c2ccc3c(c2)C(=O)OC3)o1	none
O=S(=O)(O)c1cc(-c2nnc(-c3ccccn3)nc2-c2ccc(S(=O)(=O)O)o2)co1	mHTT CaM bind 100 (no result: Pf apPOL inh)
CC(Nc1c2ccccc2nc2ccccc12)C(=O)NC(CC(N)=O)C(=O)O (stereo unspecified)	none
CCn1c(CC2CCN(C(=O)NCc3cccc(F)c3)C2)nc2cccnc21 (stereo unspecified)	none
O=S(=O)(c1ccc2c(c1)CCO2)N1CCCc2ccccc21	none (no result: mHTT CaM bind)
COc1cccc(CC(=O)N2CCc3c(c(-c4nnc(SC)n4C)nn3C)C2)c1	none
O=C(NCc1cccc(Cl)c1)C1CCN(c2cn[nH]c(=O)c2)CC1	none
COc1cccc(C2CC(c3ccc(Cl)cc3Cl)n3nc(N)nc3N2)c1 (stereo unspecified)	mHTT CaM bind 51.9
CN(C)c1nc2cc(C(=O)NCC3CC3)sc2n1-c1ccccc1	none
Cc1ccc(C(=O)N2CCCC2COc2ccc(C(=O)N3CCOCC3)cc2)cc1 (stereo unspecified)	none
COc1ccc(NC(=O)c2c(NC(=O)CNCc3ccco3)sc3c2CCC3)cc1	none
COc1ccc(C2N=C(c3ccc4c(c3)OCO4)CC(c3ccccc3O)N2)cc1 (stereo unspecified)	none
Cc1ccccc1NS(=O)(=O)c1ccc(-c2ccccc2)cc1	mHTT CaM bind 80.3
CCN(CCC#N)c1ccc(N=Nc2ccc([N+](=O)[O-])cc2)cc1	mHTT CaM bind 53
Nc1ccc(C(=O)Nc2ccc(NC(=O)c3ccc(N)cc3)cc2)cc1	none
CC1=C(C#N)C(c2cccs2)C(C#N)=C(C)N1	none (no result: mHTT CaM bind)
Clc1cc(Cl)cc(N/N=C/c2ccccn2)c1	none (no result: Pf apPOL inh)
O=C1C(Br)=CC(=NS(=O)(=O)c2ccccc2)C=C1Br	mHTT CaM bind 100
CC(C(=O)Nc1cccc(F)c1)N(c1ccccc1)S(C)(=O)=O (stereo unspecified)	none
